HCV inhibitor: qHTS Assay for Inhibitors of Hepatitis C Virus (HCV) | Huh7.5.1 HCVcc-Cre infection, luciferase reporter, 44 h | Potency, µM (top dose mostly 41.8 µM), for the others: top-dose activity change, negative = inhibition, usual class: inhibitors | 340,000 compounds, 3.4% hits | AID 651820, 2012; active = well fitted inhibition curve with a large enough effect; inconclusive = small, poorly fitted or top-dose-only effect, or another doubt; inactive = no such curve, though single readings can be large or run the other way; note: potency is the fitted concentration of half-maximal effect
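Luciferase read-out (15 sec integration) after a 15 min room-temperature substrate step quantifies HCVcc-Cre infection. Cells, 1,000 per well, had compound added 4 h post-plating, then virus at ~0.5 moi, and were cultured 44 h.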
Vaccinia Venus: qHTS for Stage-Specific Inhibitors of Vaccinia Orthopoxvirus: Venus Reporter Primary qHTS; Potency, µM (highest dose often 36.5 µM), for the others: top-dose activity change, negative = inhibition, hits mostly inhibitors; 330,000 compounds, 0.46% hits; Vaccinia virus Venus reporter expression, fluorescence; AID 720580, 2013; calls by dose curve; tested in A549 cells; note: potency is the fitted concentration of half-maximal effect; nearly all actives have a fitted effect of over 30% in size
HCMV antiviral: qHTS Assay for inhibitors of the human cytomegalovirus (HCMV) | HFF cells, HCMV-luciferase reporter, 72 h; hits give low values | activity change, negative = inhibition, % at 57.5 µM | 410,000 compounds, 4.5% hits | AID 1259415, 2018; in the data active = activity change below about -60%; inconclusive = no clear call, values can overlap the other calls; inactive = above about -39%
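Cell-based, HFFs, 1000 cells/well, 16 h 37C; cpds in DMSO + HCMV-luc, MOI 1 PFU/cell; 72 h 37C; OneGlo luminescence after 5 min RT; norm. to buffer vs Salinomycin 10uM.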
Lassa entry inh: qHTS for Inhibitors of binding or entry into cells for Lassa Virus. AID 540256, 2011. Lassa virus pseudotype entry inhibition, cell reporter. Potency, µM (doses to about 37.9 µM), for inactives: at the highest dose activity change, negative = inhibition, most hits filed as inhibitors. 300,000 compounds, 1.2% hits; calls by dose curve; tested in HEK293 cells; note: potency is the fitted concentration of half-maximal effect; nearly all actives have a fitted effect of over 50% in size
Vaccinia mCherry: qHTS for Stage-Specific Inhibitors of Vaccinia Orthopoxvirus: mCherry Reporter Primary qHTS; AID 720579, 2013; Potency, µM (doses to about 36.5 µM), for the others: at the top dose activity change, negative = inhibition, usual class: inhibitors; 310,000 compounds, 0.63% hits; Vaccinia virus mCherry reporter infection, fluorescence; calls by dose curve; tested in A549 cells; note: potency is the fitted concentration of half-maximal effect; nearly all actives have a fitted effect of over 35% in size
Marburg entry inh: qHTS for inhibitors of binding or entry into cells for Marburg Virus | Marburg virus pseudotyped entry inhibition, cell reporter | Potency, µM (highest dose often 37.8 µM), for inactives: top-dose activity change, negative = inhibition, hits mostly inhibitors | 300,000 compounds, 1.8% hits | AID 540276, 2011; calls by dose curve; tested in HEK293 cells; note: potency is the fitted concentration of half-maximal effect
* hit, by the source's call; ! = a repeat was not active; [ ] = dose if it differs, or a comment. Sampled rows, rich in hits. Any-hit rate of the full collection: about 7.8%. % is set by controls: 0 for no effect and ±100 for the full control effect.

Screening Cc1noc(C)c1COc1ccc(C(=O)Nc2ccccc2)cc1 returned HCV inhibitor -6%, Vaccinia Venus -9%, HCMV antiviral inconclusive, Lassa entry inh 2%[46.1 µM], Vaccinia mCherry -15% and Marburg entry inh inconclusive.
COc1ccc(CC(=O)NNc2ncnc3c2cnn3-c2ccccc2)cc1 was read as HCV inhibitor -27%, Vaccinia Venus -8%, HCMV antiviral -7, Lassa entry inh 5.2µM*, Vaccinia mCherry -15% and Marburg entry inh 24%.
CCN(C(=O)CSc1nnc(-c2cc(OC)c(OC)c(OC)c2)o1)c1ccccc1 was read as Vaccinia Venus -7%, HCMV antiviral -19, Lassa entry inh 13%[46.1 µM], Vaccinia mCherry -10% and Marburg entry inh -4%[46.1 µM].
`COCc1cc2cc3c(cc2c2c(C(=O)OC)c(C(=O)OC)c(C(=O)OC(C)(C)C)n12)OCO3` gave Lassa entry inh inconclusive and Marburg entry inh -27%[14.2 µM].
COc1ccc(F)c(CN(C)CC2CCCN(CCc3ccc(F)cc3)C2)c1 (stereo not given) was read as HCV inhibitor inconclusive, Vaccinia Venus -19%, HCMV antiviral -15, Lassa entry inh inconclusive, Vaccinia mCherry -8% and Marburg entry inh 11µM*.
`Cc1nc2c(ccc3nc(NC(=O)Cc4ccccc4)sc32)s1` gave HCV inhibitor 10µM*, Vaccinia Venus -28%, HCMV antiviral 28, Lassa entry inh inconclusive, Vaccinia mCherry -16% and Marburg entry inh inconclusive.
CCOC(=O)[C@]12CCC=C1N(Cc1ccco1)C(=O)[C@H](CC(=O)N1CCCC1)C2 was read as Vaccinia Venus 2%, HCMV antiviral -9 and Vaccinia mCherry 6%.
`Cc1cccc(-c2nnc3n2N=C(c2ccccc2Br)CS3)c1` gave HCV inhibitor inconclusive, Vaccinia Venus -21%, HCMV antiviral -83*, Lassa entry inh inconclusive, Vaccinia mCherry -24% and Marburg entry inh inconclusive.
`Cn1nc(-c2ccccc2)cc1NC(=O)Nc1ccccc1F` gave HCV inhibitor -6%, Vaccinia Venus -10%, HCMV antiviral 29, Lassa entry inh 3%, Vaccinia mCherry -5% and Marburg entry inh -3%[14.2 µM].
`Cc1onc(-c2c(F)cccc2Cl)c1C(=O)O/N=C(\N)c1ccc([N+](=O)[O-])o1` gave HCV inhibitor inconclusive, Vaccinia Venus inconclusive, HCMV antiviral -62*, Lassa entry inh -1%, Vaccinia mCherry inconclusive and Marburg entry inh -2%[46.1 µM].
For CCOc1ccccc1CN(CCc1ccc2c(c1)OCO2)Cc1cc(OC)c(OC)cc1OC the results were Vaccinia Venus -14%[7.34 µM], HCMV antiviral -9, Lassa entry inh inconclusive, Vaccinia mCherry -6%[7.34 µM] and Marburg entry inh 10µM*.
Screening CN(C)/C=N/c1c(C#N)cnn1-c1ncnc2sc(-c3ccccc3)cc12 returned HCV inhibitor inconclusive, Vaccinia Venus inconclusive, HCMV antiviral -23, Lassa entry inh 11µM*, Vaccinia mCherry -8%[1.46 µM] and Marburg entry inh inconclusive.
COc1cccc(CNC(=O)CCn2cnc3ccccc3c2=O)c1 was read as Vaccinia Venus 2%, HCMV antiviral -3, Lassa entry inh 5%[46.1 µM] and Vaccinia mCherry -11%.
COc1ccccc1-c1cc2nc(-c3ccccc3)cc(N3CCN(C(=O)c4ccco4)CC3)n2n1 was read as Vaccinia Venus inconclusive, HCMV antiviral -100* and Vaccinia mCherry inconclusive.
CCN(CC(=O)NCc1ccc(F)cc1)CC(=O)NC1CCCC1 was read as HCV inhibitor 0.89µM*, Vaccinia Venus -16%, HCMV antiviral -11, Lassa entry inh 20%, Vaccinia mCherry 5% and Marburg entry inh 13%[46.1 µM].
Screening CC(=O)N1CCc2c(sc3c2c(=O)n(CCc2ccccc2)c(=O)n3Cc2ccc(Cl)cc2)C1 returned Vaccinia Venus -28%, HCMV antiviral -106*, Vaccinia mCherry inconclusive and Marburg entry inh inconclusive.
CCc1nc(N)nc(N)c1-c1ccc(Cl)c([N+](=O)[O-])c1 was read as HCV inhibitor inconclusive, Vaccinia Venus 0.28µM*, HCMV antiviral -99*, Lassa entry inh inconclusive, Vaccinia mCherry -15% and Marburg entry inh inconclusive.
Screening COc1cccc(N2C(N)=NC(N)=NC2(C)C)c1 returned HCV inhibitor -13%, Vaccinia Venus inconclusive, HCMV antiviral -67*, Lassa entry inh inconclusive and Marburg entry inh -26%.
Screening Cc1ccc(-n2c(=O)c3c(c4cc(C)ccc4n3C)n(Cc3ccc(F)cc3)c2=O)cc1 returned Vaccinia Venus -9%, HCMV antiviral 12, Lassa entry inh 2%[46.1 µM] and Vaccinia mCherry -16%.
Screening CS(=O)(=O)Nc1cccc(NC(=O)C2Cc3c(-c4cccc(F)c4)ccnc3O2)c1 (stereo not given) returned Vaccinia Venus 10µM*, HCMV antiviral -78* and Vaccinia mCherry 8.9µM*.
CCOC(=O)C1(Cc2cccc(OC)c2)CCN(Cc2ccccc2OC)CC1 was read as HCV inhibitor inconclusive, Vaccinia Venus -16%, HCMV antiviral -62*, Lassa entry inh -26%, Vaccinia mCherry -19% and Marburg entry inh inconclusive.
For O=C1CCC[C@H]2[C@@H](Cc3ccccc3)[C@H](NCC3CCCCC3)CC[C@]23CCCN13 the results were HCMV antiviral 9.
`CN(C)C(=O)C(CCN1CCC(O)(c2ccc(Cl)cc2)CC1)(c1ccccc1)c1ccccc1` gave HCV inhibitor inconclusive, Vaccinia Venus -24%, HCMV antiviral -25, Lassa entry inh 4.1µM*, Vaccinia mCherry -6% and Marburg entry inh 4.1µM*.
For CCOC(=O)N/N=C\c1ccccc1OC/C=C/c1ccccc1 the results were HCV inhibitor inconclusive and HCMV antiviral 49.
For CC1=CC(C)(C)N2C(=O)C3(NCCc4c3[nH]c3ccccc43)c3cc(C)cc1c32 (stereo not given) the results were HCV inhibitor 7.9µM*, Vaccinia Venus -4%, HCMV antiviral inconclusive and Vaccinia mCherry inconclusive.
For CCOc1cc(C(=O)OCC(=O)c2c[nH]c3ccccc23)ccc1OCC(=O)N1CCOCC1 the results were HCV inhibitor inconclusive, Vaccinia Venus -12%, HCMV antiviral 52, Lassa entry inh -4%, Vaccinia mCherry -15% and Marburg entry inh 1%[46.1 µM].
N/C(=N\OC(=O)c1ccc([N+](=O)[O-])cc1Cl)c1ccccn1 was read as HCV inhibitor inconclusive, Vaccinia Venus inconclusive, HCMV antiviral -72*, Lassa entry inh inconclusive, Vaccinia mCherry 2.8µM* and Marburg entry inh inconclusive.
O=C(NC(=S)Nc1ccc(N2CCOCC2)cc1)c1ccc2c(c1)OCCO2 was read as HCV inhibitor 7.9µM*, HCMV antiviral -85*, Lassa entry inh inconclusive and Marburg entry inh -18%.
COc1ccccc1N1CCN(C(=O)C2CCC(Cn3c(=S)[nH]c4ccccc4c3=O)CC2)CC1 (stereo not given) was read as HCV inhibitor inconclusive, HCMV antiviral -24, Lassa entry inh -24% and Marburg entry inh inconclusive.
